The values that follow come from ChEMBL document CHEMBL3988442, “University of Dundee, Small-Polar-MMV Screening Library” (2021).

This experiment addresses T1, Tyrosyl-tRNA synthetase, putative (Trypanosoma cruzi (strain CL Brener)) (UniProt Q4DSP6).
T1 sequence (whole entry): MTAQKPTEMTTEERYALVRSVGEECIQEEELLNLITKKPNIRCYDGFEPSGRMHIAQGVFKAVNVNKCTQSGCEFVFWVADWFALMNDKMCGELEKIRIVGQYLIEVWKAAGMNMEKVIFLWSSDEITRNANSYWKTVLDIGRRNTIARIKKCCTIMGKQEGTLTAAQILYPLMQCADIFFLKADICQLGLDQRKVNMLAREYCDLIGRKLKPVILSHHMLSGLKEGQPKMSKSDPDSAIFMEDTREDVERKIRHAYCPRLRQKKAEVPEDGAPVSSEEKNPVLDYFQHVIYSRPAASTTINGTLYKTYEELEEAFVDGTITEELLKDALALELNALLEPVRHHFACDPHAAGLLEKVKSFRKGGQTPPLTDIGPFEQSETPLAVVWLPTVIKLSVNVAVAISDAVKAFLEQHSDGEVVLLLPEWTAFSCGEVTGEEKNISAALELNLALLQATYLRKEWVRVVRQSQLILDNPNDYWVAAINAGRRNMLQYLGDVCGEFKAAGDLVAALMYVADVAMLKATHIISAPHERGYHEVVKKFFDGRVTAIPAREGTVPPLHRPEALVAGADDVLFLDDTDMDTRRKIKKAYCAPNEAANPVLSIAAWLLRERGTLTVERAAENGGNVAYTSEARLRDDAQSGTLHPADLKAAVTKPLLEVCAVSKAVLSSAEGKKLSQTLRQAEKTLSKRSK
In words: Trypanosoma cruzi tyrosyl tRNA synthetase (TcYRS) SOP. It is filed as functional. To be noted: 30 µM. On the set-up: scale not given: direction of the effect not stated beside the values.
Take `Cc1nc(CO[C@@H]2CN(Cc3cnn(C)c3)[C@@H]3COC[C@@H]32)cs1`: the Percent Effect came to 11.1%.
Next, `CC(=O)N1CCN(Cc2csc(-c3cnn(C)c3)n2)CC1`: 9.76%; `CC1CN(CC(=O)Nc2nncs2)CCN1c1nccs1` (centres undefined): 18.3%; `CC(OCC1CC1)C(=O)N1CCCN(Cc2cnn(C)c2)CC1` (centres undefined): 17.7%.
Next, `O=S(=O)(CCNCc1cccc2c1OCCO2)N1CCOCC1`: 4.88%; `Cc1ccccc1[C@@H]1CN(C(=O)c2ccc3[nH]nnc3c2)C[C@H]1C(=O)O`: 3.7%; `CC1CCN(C(CNC(=O)CCn2cccn2)c2cccs2)CC1` (centres undefined): 21%.
Next, `Cc1ccc(NC2CCN(C(=O)COCC(F)(F)F)CC2)nn1`: 2.53%; `Cn1cc(CN2CCCC3(CCN(c4nncs4)C3)C2)cn1` (centres undefined): 6.17%.
As for `Cc1nc(Cn2nc(C3CCNCC3)n(Cc3ccccc3)c2=O)no1`, the Percent Effect was 4.88%.
Next, `CC(C)(C)c1cnc(CN2CCC(c3ccnn3CCO)CC2)o1`: 11.4%; `Cc1nc(COC[C@@H]2CC[C@H]3[C@H](CCN3c3ncccn3)O2)cs1`: 1.28%; `CC(=O)N(Cc1ncc(C)o1)C1CCN(Cc2noc(C)n2)C1` (centres undefined): 30.6%.
For `Cc1cc(CN(C)C2CCCN(Cc3noc(C4CC4)n3)C2)no1` (centres undefined), the Percent Effect is 3.7%.
Next, `COCC1CN(C(=O)C2=CCCCC2)Cc2cnn(CC3CC3)c21` (centres undefined): 16.7%.
Next, `CC(=O)N1CCCN(C(=O)NCCc2ccc(Cl)s2)CC1`: 7.59%.
`CCc1nnc(CN(C)c2nc(C3CCCC3)nc3c2cnn3C)o1`: the Percent Effect amounted to 7.69%.
Next, `COc1ccc(-c2cc(C3CCCCCN3S(=O)(=O)N(C)C)on2)cc1` (centres undefined): -66.2%.
Next, `O=C(N[C@@H]1CN(Cc2ccccc2)C[C@@H]2CCCO[C@@H]21)C1CC1`: 22.5%.
